SMILES strings stand for the structures. Where “and” joins values, the source holds several entries; their conditions need not be identical. Equal entries are not always repeated. Results filed as inconclusive are left out. Entries that show only a call come without a potency. Calls of active or inactive are those of the source. Calls follow the shape of the dose curve; as a rule, active = well fitted inhibition curve with a large enough effect in the repeat runs; inconclusive = weak or mixed curves; inactive = flat fitted curve, though single readings scatter.
Potency is read from the fitted curve at half-maximal effect.

Chain of Voltage-gated inwardly rectifying potassium channel KCNH2 (Homo sapiens) (Q12809 whole entry, looked up): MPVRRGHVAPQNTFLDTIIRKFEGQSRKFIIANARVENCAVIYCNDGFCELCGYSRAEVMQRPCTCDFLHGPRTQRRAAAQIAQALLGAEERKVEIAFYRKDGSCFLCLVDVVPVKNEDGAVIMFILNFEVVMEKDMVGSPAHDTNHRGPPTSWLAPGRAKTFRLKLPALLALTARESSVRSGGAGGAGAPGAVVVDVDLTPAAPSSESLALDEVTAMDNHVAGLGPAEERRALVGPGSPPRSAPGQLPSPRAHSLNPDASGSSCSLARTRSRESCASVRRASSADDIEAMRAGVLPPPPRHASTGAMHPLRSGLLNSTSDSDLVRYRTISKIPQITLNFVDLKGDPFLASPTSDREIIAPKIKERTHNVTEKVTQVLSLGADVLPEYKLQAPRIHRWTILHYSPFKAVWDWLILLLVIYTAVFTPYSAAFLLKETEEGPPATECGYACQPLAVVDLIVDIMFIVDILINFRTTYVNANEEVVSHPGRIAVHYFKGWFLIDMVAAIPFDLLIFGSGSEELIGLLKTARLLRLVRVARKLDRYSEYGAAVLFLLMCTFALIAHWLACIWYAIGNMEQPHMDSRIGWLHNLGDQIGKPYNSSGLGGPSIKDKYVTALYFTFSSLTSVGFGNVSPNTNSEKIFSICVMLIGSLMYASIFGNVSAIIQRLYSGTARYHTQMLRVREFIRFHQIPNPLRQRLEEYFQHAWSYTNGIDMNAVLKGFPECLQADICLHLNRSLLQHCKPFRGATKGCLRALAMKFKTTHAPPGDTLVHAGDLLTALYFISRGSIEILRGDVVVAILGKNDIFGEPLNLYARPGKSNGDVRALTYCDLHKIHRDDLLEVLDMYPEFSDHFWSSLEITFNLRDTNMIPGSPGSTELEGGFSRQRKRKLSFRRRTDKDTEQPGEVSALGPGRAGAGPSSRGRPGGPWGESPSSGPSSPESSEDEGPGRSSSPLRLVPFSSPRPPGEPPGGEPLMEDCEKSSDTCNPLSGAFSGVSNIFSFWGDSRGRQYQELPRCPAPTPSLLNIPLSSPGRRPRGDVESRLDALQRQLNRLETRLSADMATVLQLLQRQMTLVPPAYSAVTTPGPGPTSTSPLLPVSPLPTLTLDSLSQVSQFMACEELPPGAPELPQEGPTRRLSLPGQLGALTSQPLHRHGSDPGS

The target in this experiment is Voltage-gated inwardly rectifying potassium channel KCNH2 (Homo sapiens) (UniProt Q12809). Nature of the experiment: Human Ether-a-go-go-Related Gene (hERG) channel small molecule antagonists: fluorescence cell-based qHTS assay (AID 1671200). Also: nearly all actives have a fitted effect of over 50% in size. The conditions noted are these: hERG-U2OS cells, FluxOR thallium flux fluorescence; series mostly up to 76.8 µM. An excerpt:
National Center for Advancing Translational Sciences [NCATS]
U.S. Environmental Protection Agency [EPA]
National Institutes of Environmental Health Sciences [NIEHS]
National Toxicology Program [NTP]
U.S. Food and Drug Administration [FDA]
Mutations in the hERG channel cause Long QT (LQT) syndrome. LQT syndrome is a cardiac disorder which can cause ventricle arrhythmia and sudden death. Additionally, compounds which block the hERG channel can cause acquired LQT syndrome. Several FDA approved drugs have been removed from the market due to their hERG blocking activity. A cell-based hERG channel inhibition assay can be used to screen chemical compounds that inhibit hERG channel. This assay measures hERG channel activity using thallium ions as surrogate ions to measure potassium into the cells.
Tox21 Assay Protocol Summary:
hERG-U2OS cells were resuspended in culture medium and dispensed into 1536-well, black wall/clear-bottom plates at 1000cells/well/3uL using a Multidrop Combi dispenser (Thermo Fisher, Waltham, MA). After plates were incubated at 37 C overnight, 3 uL of Loading Buffer provided by FluxOR II Potassium Ion Channel Assay kit (Thermo, Carlsbad, CA) was added to each well. The assay plates were then incubated at room temperature in the dark for 1h. […] After the assay plates were incubated at room temperature for 10 min, 1 uL of Stimulus Buffer provided by FluxOR II Potassium Ion Channel Assay kit was added into each well and fluorescence intensity (480nm excitation/540nm emission) was continuously measured for 2 min at 1 second intervals using a Functional Drug Screening System (FDSS) 7000EX kinetic plate reader (Hamamatsu, Japan).
On the technique in general: hERG is a cardiac potassium channel; its block is linked to QT prolongation.
As to `O=[N+]([O-])c1cccc2ccccc12`, the Potency entry was “inactive”.

Consider `N[C@@H](Cc1ccc(N(CCCl)CCCl)cc1)C(=O)O`, for which the Potency entry is “inactive”.

Consider `N#CC(Br)Br`, for which the Potency entry was “inactive”.

Regarding `Clc1nc(Cl)nc(Cl)n1`, the Potency entry was “inactive”.

As for `CCC(C)(c1ccc(O)cc1)c1ccc(O)cc1`, the Potency result was “inactive”.

Regarding `Oc1ccc(-c2ccccc2)cc1`, the Potency entry was “inactive”.

With `COP(=S)(OC)Oc1cc(Cl)c(Cl)cc1Cl`, the Potency entry is “inactive”.

`Cc1cc(C)cc(C)c1`: the Potency entry was “inactive”.

Regarding `OCC(O)CO`, the Potency result was “inactive”.

As for `S=C1NCCN1`, the Potency entry was “inactive”.

With `c1ccc(N=Nc2ccccc2)cc1`, the Potency entry is “inactive”.

In the case of `O=P(Oc1ccccc1)(Oc1ccccc1)Oc1ccccc1`, the Potency was 21.8 µM (active) and 38.9 µM (active).

For the molecule `O=P(O)(O)CCCl`, the Potency entry is “inactive”.

`Nc1cccnc1`: the Potency result is “inactive”.

Consider `CCc1cccc(CC)c1N(COC)C(=O)CCl`, for which the Potency result is “inactive”.

Consider `CCOCN(C(=O)CCl)c1c(C)cccc1CC`, for which the Potency result was “inactive”.

Take `NC(=S)Nc1ccccc1`: the Potency result was “inactive”.

As for `O=C(Nc1ccc(Br)cc1)c1cc(Br)cc(Br)c1O`, the Potency result is “inactive”.

Regarding `CCC(C)c1ccc(O)cc1` (stereo not given), the Potency result is “inactive”.

`C=C(C)[C@H]1Cc2c(ccc3c2O[C@@H]2COc4cc(OC)c(OC)cc4[C@@H]2C3=O)O1`: the Potency entry was “inactive”.

For `CCCCOCCOP(=O)(OCCOCCCC)OCCOCCCC`, the Potency entry is “inactive”.

With `Cc1cc(Cl)ccc1OCCCC(=O)O`, the Potency entry was “inactive”.

Take `O=C(O)C(F)(F)C(F)(F)C(F)(F)C(F)(F)C(F)(F)C(F)(F)C(F)(F)F`: the Potency entry was “inactive”.

For the molecule `CC1(C)C(C=C(Cl)Cl)C1C(=O)OC(C#N)c1cccc(Oc2ccccc2)c1` (stereo not given), the Potency entry is “inactive”.

`CCN(N=O)C(N)=O`: the Potency result was “inactive”.

Consider `C=CCc1ccc2c(c1)OCO2`, for which the Potency result was “inactive”.

For `CCOC(=O)C(C)OC(=O)c1cc(Oc2ccc(C(F)(F)F)cc2Cl)ccc1[N+](=O)[O-]` (stereo not given), the Potency entry is “inactive”.

Turning to `CCOc1cc(Oc2ccc(C(F)(F)F)cc2Cl)ccc1[N+](=O)[O-]`, the Potency result was “inactive”.

As for `C=CC(=O)OCCO`, the Potency result is “inactive”.

For `CC(C)C(=O)OCC(C)(C)C(OC(=O)C(C)C)C(C)C` (stereo not given), the Potency entry is “inactive”.

On to `NCc1cccnc1`, for which the Potency result was “inactive”.

Take `CCCCCCCCC(=O)NCc1ccc(O)c(OC)c1`: the Potency entry was “inactive”.

For the molecule `O=S(=O)(Oc1ccc(Cl)cc1)c1ccc(Cl)cc1`, the Potency is 24.5 µM (active).

On to `CCC(=O)O[C@H]1CC[C@H]2[C@@H]3CCC4=CC(=O)CC[C@]4(C)[C@H]3CC[C@]12C`, for which the Potency was 34.7 µM (active).

As for `CCCCCCCCOC(=O)c1ccccc1C(=O)OCCCCCCCC`, the Potency entry is “inactive”.

With `O=Cc1ccco1`, the Potency entry is “inactive”.

With `O=C(CCl)c1ccccc1`, the Potency entry was “inactive”.

With `C=C(C)C(=O)OCC1CO1` (stereo not given), the Potency result is “inactive”.

Regarding `CCC(CC)Nc1c([N+](=O)[O-])cc(C)c(C)c1[N+](=O)[O-]`, the Potency result was “inactive”.

Take `Nc1ccc(-c2ccc(N)c(N)c2)cc1N`: the Potency result was “inactive”.

Source of the values: PubChem BioAssay (Tox21).
